This is one part of the list. Unmarked numbers belong to inactive results. The source made the active and inactive calls. No stated cut-off is given here; in the data, active means inhibition mostly above about 35% (no sharp cut-off); inactive means mostly below about 32%.
Molecular target: Sentrin-specific protease 1 (Homo sapiens) (UniProt Q9P0U3)
Assay: retest of SENP1 SUMO protease blockers – biochemical, FRET endpoint, single concentration, confirmation (AID 651678);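 further: 0% = enzyme with DMSO and 100% = no enzyme control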
Settings: recombinant SENP1, CyPet-SUMO1-YPet FRET cleavage; at 10 µM; active compounds read high

Sequence of Sentrin-specific protease 1 (Homo sapiens) (Q9P0U3 419-644 limits assumed): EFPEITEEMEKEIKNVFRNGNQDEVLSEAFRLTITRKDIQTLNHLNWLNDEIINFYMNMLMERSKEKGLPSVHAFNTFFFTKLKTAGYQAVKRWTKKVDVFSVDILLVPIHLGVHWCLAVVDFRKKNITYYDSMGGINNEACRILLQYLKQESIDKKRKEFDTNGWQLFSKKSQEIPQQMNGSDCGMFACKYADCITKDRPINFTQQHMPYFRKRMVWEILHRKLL

Row | Compound | inhibition
1 | O=[N+]([O-])c1ccc(N=NNc2ccc([N+](=O)[O-])cc2)cc1 | 20.1%
2 | Cn1c(-c2sc3cc(C(F)(F)F)cnc3c2-c2ccccc2)n[nH]c1=S | -1.85%
3 | Fc1cccc(Cc2c(-c3cccc(Cl)c3)nc3ccc(Br)cn23)c1 | 4.53%
4 | Cc1cccc(C)c1Nc1c(-c2ccccc2O)nc2ncccn12 | 16.2%
5 | c1coc(-c2nc3nc4ccccc4n3nc2-c2ccco2)c1 | 19.4%
6 | Cc1ccc2c(c1)nnc1nnc(SCC(=O)O)n12 | 71.8% (active)
7 | Cc1cc(C(=O)N/N=C/c2ccc(N3CCOCC3)cc2)c(C)o1 | 29.1%
8 | Cc1ccc(C(=O)N/N=C\c2cc(Br)c(Br)o2)cn1 | 11.3%
9 | COc1ccc(OC)c(C2C3=C(N=c4s/c(=C\c5cccc(O)c5)c(=O)n42)c2ccccc2CC3)c1 (stereo not given) | 35.7%
10 | O=C(CCN1C(=O)/C(=C/c2cccs2)SC1=S)NNC(=O)c1cccc(O)c1 | 66.9% (active)
11 | CCCCCn1nnnc1-c1nc2cc3ccccc3cc2[nH]c1=O | 84.5% (active)
12 | N/C(=N\OC(=O)N1c2ccccc2Sc2ccccc21)c1ccc(Br)cc1 | -2.12%
13 | CCN(CC)S(=O)(=O)c1cc([N+](=O)[O-])ccc1N=Nc1c(O)n(C)c2ccccc12 | 10.5%
14 | COc1cc(/C=C2\CCCc3c2nc2ccccc2c3C(=O)O)cc(Cl)c1O | 97.5% (active)
15 | COc1ccc(N2C(=O)C3C(C2=O)C(C(=O)c2ccccc2)N2CCCC32)cc1 (stereo not given) | 36.9% (active)

Reference: PubChem BioAssay AID651678 (Sanford-Burnham Center for Chemical Genomics, 2012)
